Screening data deposited in PubChem BioAssay by National Center for Advancing Translational Sciences (NCATS).
Menin-MLL TR inh = menin-MLL binding inhibition, Texas Red mutant peptide; O00255; Menin + Texas Red MLL mutant peptide, fluorescence polarization; Potency, µM (doses to about 61.6 µM), hits mostly inhibitors; hit rate 0.23% among 270,000; AID 1768; active means well fitted inhibition curve with a large enough effect in the polarisation, with a control signal flat, not every such curve was filed as active; inconclusive means small, poorly fitted or top-dose-only effect, or effect the other way, or a change in a side signal; inactive means no such curve, though single readings can be large or run the other way; the % refers to the polarisation
Target sequence (O00255 whole entry, looked up): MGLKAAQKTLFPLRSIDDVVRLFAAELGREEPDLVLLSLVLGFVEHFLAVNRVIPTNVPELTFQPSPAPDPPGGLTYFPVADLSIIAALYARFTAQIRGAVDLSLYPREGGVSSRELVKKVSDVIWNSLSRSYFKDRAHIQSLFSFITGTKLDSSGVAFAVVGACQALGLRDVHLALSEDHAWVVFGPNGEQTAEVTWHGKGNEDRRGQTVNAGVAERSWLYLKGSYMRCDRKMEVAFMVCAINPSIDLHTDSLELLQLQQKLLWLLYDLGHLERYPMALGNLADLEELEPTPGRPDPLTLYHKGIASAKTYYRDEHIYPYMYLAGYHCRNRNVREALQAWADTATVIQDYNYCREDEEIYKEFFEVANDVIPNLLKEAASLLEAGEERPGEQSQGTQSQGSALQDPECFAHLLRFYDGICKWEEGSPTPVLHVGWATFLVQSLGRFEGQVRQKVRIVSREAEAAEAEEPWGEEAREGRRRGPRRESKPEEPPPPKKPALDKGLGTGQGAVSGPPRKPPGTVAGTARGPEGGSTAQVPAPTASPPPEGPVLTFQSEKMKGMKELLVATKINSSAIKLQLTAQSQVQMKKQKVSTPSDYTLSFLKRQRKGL
MmCpn inh = blocks the Methanococcus maripaludis chaperonin Mm-Cpn. purified Mm-Cpn ATPase, ADP Transcreener TR-FRET. Potency, µM (titrated, usually from 76.9 µM), hits mostly inhibitors. hit rate 0.031% among 330,000. AID 504842; further: nearly all actives have a fitted effect of over 80% in size
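TR-FRET (320 nm excitation; 590 and 665 nm emission) reports ADP made from 10 uM ATP by 25 nM enzyme; compounds were preincubated 10 min, reaction run 30 min, both at 37°C.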
AT treatment = candidate therapy for ataxia-telangiectasia; hit rate 0.19% among 320,000; AID 485349; Potency, µM (titrated, usually from 57.5 µM), usual class: activators; F2112 A-T fibroblasts, KAP-1 phosphorylation AlphaLISA; neocarzinostatin DNA damage 30 min before lysis; further: nearly all actives have a fitted effect of over 45% in size
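hTERT-immortalized A-T patient fibroblasts (F2112), 500 cells/well in OPTI-MEM, 1% FBS, got compounds for 60 min, then NCS for 30 min at 37C. Lysates were then assayed for phospho-KAP-1 by AlphaLISA (anti-pKAP1 donor, anti-KAP1 acceptor beads), 6 hr at 25C.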
Menin-MLL FL inh = displaces fluorescein MLL peptide from human menin; Fluorescence polarization, fluorescein-MLL peptide displacement from menin; FP activity change, % at 61.4 µM; 290,000 tested, under 10 active; AID 1766; active means well fitted curve in the direction sought with a large enough effect in the polarisation, not every such curve was filed as active; inconclusive means small, poorly fitted or top-dose-only effect, or effect the other way, or a change in a side signal; inactive means no such curve, though single readings can be large or run the other way; the % refers to the polarisation
MLL CXXC-DNA inh = blocks binding of human MLL CXXC domain to DNA; Q03164; MLL-CXXC / FITC-HOXA9 DNA fluorescence polarization; Potency, µM (series often up to 115 µM), hits mostly inhibitors; hit rate 0.037% among 290,000; active means well fitted inhibition curve with a large enough effect in the polarisation, with a control signal flat, not every such curve was filed as active; inconclusive means small, poorly fitted or top-dose-only effect, or effect the other way, or a change in a side signal; inactive means no such curve, though single readings can be large or run the other way; the % refers to the polarisation
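Steps: dispense CXXC domain solution (7 uM) → pin compounds or unlabeled HOX-A9 DNA control → 5 min ambient → add FLSN-HOX-A9 solution (50 nM) → spin → 30 min ambient → fluorescence polarization. Tris pH 7.5/NaCl/DTT/BSA buffer.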
Each line names hits and unclear results; the compound was inactive in the other large screens. Compounds with a hit are over-represented: about 0.29% of the library has one in this group of screens. Unless noted, the call rests on the fitted dose curve; in most records, active means well fitted curve in the direction sought with a large enough effect; inconclusive means small, poorly fitted or top-dose-only effect, or another doubt; inactive means no such curve, though single readings can be large; an effect the other way counts as inactive or inconclusive.

COc1ccc(OC)c(N)c1	Menin-MLL TR inh 25.1µM
COc1ccc(-c2sc3ccc(OC)cc3c2C#Cc2cncn2C)cc1	AT treatment 28.2µM (no result: Menin-MLL TR inh, Menin-MLL FL inh, MLL CXXC-DNA inh)
CC1=NN(c2cccc(F)c2)C(=O)/C1=C/c1ccc(N(C)C)cc1	Menin-MLL TR inh 22.4µM, MLL CXXC-DNA inh inconclusive
O=S(=O)(c1ccccc1)N1CCC2(CCN(Cc3ccccc3)CC2)CC1	none (no result: MmCpn inh, AT treatment, MLL CXXC-DNA inh)
COc1ccc(OC)cc1	none (no result: Menin-MLL TR inh, Menin-MLL FL inh, MLL CXXC-DNA inh)
Cc1cccc(S(=O)(=O)c2c(N)n(Cc3ccco3)c3nc4ccccc4nc23)c1	Menin-MLL TR inh inconclusive, Menin-MLL FL inh inconclusive
O=C(NN1C(=O)c2ccccc2NC1c1ccco1)c1ccccc1 (stereo unspecified)	none
COC(=O)/C=C\CCc1coc(/C=C\CNC(=O)OC)n1	none (no result: MmCpn inh, AT treatment, MLL CXXC-DNA inh)
CN(C)c1ccc(NC(=O)C2C3C=CC(C3)C2C(=O)O)cc1 (stereo unspecified)	Menin-MLL TR inh 20µM, MmCpn inh 25.1µM, MLL CXXC-DNA inh inconclusive
O=C(O)CCC(=O)NN1C(=O)c2ccccc2NC1c1ccco1 (stereo unspecified)	AT treatment 0.794µM (no result: Menin-MLL TR inh)
N=c1n(CC(=O)c2ccc(Br)cc2)c2ccccc2n1Cc1ccccc1	AT treatment 22.4µM (no result: Menin-MLL TR inh, Menin-MLL FL inh, MLL CXXC-DNA inh)
Cc1ccc(/C=C/C(=O)c2ccc(C)cc2)cc1	none (no result: AT treatment)
O=Cc1ccc(OC2C=CC(c3ccccc3)OC2CO)cc1 (stereo unspecified)	none (no result: MmCpn inh, AT treatment, MLL CXXC-DNA inh)
Cc1cc2ccccc2n1CCNC(=O)C1CC1	none (no result: MLL CXXC-DNA inh)
CCOC(=O)N1C(=O)[C@](c2ccc(Cl)cc2)(C(C)C)N1C(=O)OCC	none
CC(=O)c1cccc(OCC(O)CNCC2COc3ccccc3O2)c1 (stereo unspecified)	AT treatment 50.1µM (no result: Menin-MLL TR inh, Menin-MLL FL inh)
COCCCn1c(=O)c2sccc2n(Cc2cccc(C)c2)c1=O	AT treatment 1.58µM
CCCCCCCCOC(=O)c1nc(Cl)c(Cl)c(N)c1Cl	AT treatment 31.6µM (no result: Menin-MLL FL inh)
CC1(C)CO[C@@H](CC(=O)O)CN1	none (no result: MmCpn inh, AT treatment)
N#CCCn1c(=O)c(CCc2ccccc2)nc2cnc(N3CCOCC3)nc21	Menin-MLL TR inh 39.8µM, Menin-MLL FL inh inconclusive (no result: MmCpn inh, AT treatment, MLL CXXC-DNA inh)
O=C1CCC(=O)N1CO	none (no result: MmCpn inh, AT treatment)
COC(=O)C(C(=O)OC)[C@@H]1O[C@@]23COC=C[C@]2(C)[C@H]3c2ccccc21	none (no result: MmCpn inh, AT treatment, MLL CXXC-DNA inh)
COc1ccc(CN2CCN(c3ncnc4scc(-c5ccc(F)cc5)c34)CC2)cc1	AT treatment 14.1µM
Cn1c(=N)n(CC(=O)c2ccc(Cl)c(Cl)c2)c2ccccc21	Menin-MLL TR inh inconclusive, AT treatment 28.2µM, MLL CXXC-DNA inh inconclusive
COC(=O)c1ccc(CNC(=O)c2ccc(COc3ccccc3)cc2)cc1	Menin-MLL TR inh 28.2µM
Cc1cc2ccccc2n1CCNC(=O)c1cccs1	Menin-MLL TR inh inconclusive, MmCpn inh 28.2µM, Menin-MLL FL inh inconclusive
CS(=O)(=O)N(CC(O)Cn1c2ccccc2c2ccccc21)c1ccccc1 (stereo unspecified)	none
Cc1ccc(C(=O)/C=C/C(=O)c2ccc(C)cc2)cc1	Menin-MLL TR inh inconclusive, AT treatment 25.1µM
CC(=O)/C(N=Nc1nc2c([nH]1)c(=O)n(C)c(=O)n2C)=C(\C)O	AT treatment 7.08µM (no result: Menin-MLL TR inh)
COCCCn1c(=O)c2sccc2n(Cc2cccc(F)c2)c1=O	none
CNc1ncncc1-c1ccccc1C	none (no result: MmCpn inh, AT treatment, MLL CXXC-DNA inh)
COc1ccc(N(CC(O)Cn2c3ccccc3c3ccccc32)S(=O)(=O)c2ccccc2)cc1 (stereo unspecified)	Menin-MLL TR inh 25.1µM
Cc1ccc(S(=O)(=O)c2c(N)n(Cc3ccco3)c3nc4ccccc4nc23)cc1	MmCpn inh inconclusive, AT treatment 31.6µM, Menin-MLL FL inh inconclusive
O=C(CNCC1CCCO1)Nc1ccc(N2CCCCCC2)cc1 (stereo unspecified)	Menin-MLL TR inh 14.1µM
Cn1c(=N)n(CC(=O)c2ccccc2)c2ccccc21	none (no result: Menin-MLL TR inh)
CCOC(=O)N1C(=O)[C@@](c2ccc(Cl)cc2)(C(C)C)N1C(=O)OCC	AT treatment 20µM
COC(=O)c1ccc(C(NC(=O)OCc2ccccc2)/C(=C/[C@@H](C)C(=O)NCc2nc3ccccc3n2C)c2cccnc2)cc1 (stereo partly specified)	none (no result: MmCpn inh, AT treatment, MLL CXXC-DNA inh)
COC(=O)CCCCCN1C(=O)NC(CC2CC2)C(C(=O)OCc2ccccc2)=C1C (stereo unspecified)	Menin-MLL TR inh inconclusive (no result: MmCpn inh, AT treatment, MLL CXXC-DNA inh)
C=CCn1c(NS(=O)(=O)c2ccccc2)c(S(=O)(=O)c2ccc(C)cc2)c2nc3ccccc3nc21	MmCpn inh inconclusive, AT treatment 22.4µM
